The text below walks through data of PubChem BioAssay.

Activity calls are given as the source filed them.

In assay [1] the test system is PRMT1 (protein arginine N-methyltransferase 1). Nature of the assay: small molecules binding arginine methyltransferase PRMT1 – biochemical, small-molecule microarray, 635 nm fluorescence, primary screen (AID 1088).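 Also: binding of Prmt1 protein to compounds spotted on small-molecule microarray slides.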 To be noted: higher = more signal.
Assay [2] in a line: growth effects on S. cerevisiae YJM789 – YJM789 clinical isolate, OD600, 24 h, basal, primary screen (AID 1089).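 Also: growth of clinical yeast isolate S. cerevisiae YJM 789 seeded 1000 cells per well; test concentration not given here.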 The settings on record: higher = more signal, called active from +8 up or from −8 down.
A short description of assay [3]: S. pombe growth modifiers, basal conditions – strain 972, OD600, 24 h, no modulator, primary screen (AID 1090).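 Also: basal condition with compound alone and no growth modifier present; test concentration not given here.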 The settings on record: S. pombe 972 growth, higher = more signal, called active from +8 up or from −8 down.
A short description of assay [4]: budding yeast growth modifiers under rapamycin – strain BY4716, OD600, 96 h, primary screen (AID 1091). Also: test concentration not given here. To be noted: S. cerevisiae BY4716 + rapamycin, higher = more signal, called active from +8 up or from −8 down.
The target in assay [5] is Torsin-1A-interacting protein 2 (Homo sapiens) (UniProt Q8NFQ8). Nature of the assay: small molecules binding lysate-expressed LULL1 – cell lysate, human LULL1 lysate, 635/667 nm fluorescence, primary screen (AID 1092).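 Also: probe is lysate of COS7 cells overexpressing human LULL1; score merges per-feature 667 nm fluorescence with signal-to-noise.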 To be noted: small-molecule microarray, hLULL1 lysate binding, 635 nm fluorescence; higher = more signal.
Assay [6] in a line: optical density change of DRC41 E. coli – strain DRC41, OD650, 24 h, E. coli filamentation project, primary screen (AID 1093).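 Also: MC1000 strain lacking acrAB efflux and sulA so SOS filamentation is blocked; test concentration not given here.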 The settings on record: E. coli DRC41 growth, higher = more signal, called active from +8 up or from −8 down.
Assay [7] is described as follows: probe aLefty2 binding to arrayed compounds – biochemical, biotinylated probe, 635/667 nm fluorescence, primary screen (AID 1094).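 Also: score merges spot fluorescence near 667 nm with spot signal-to-noise ratio.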 The settings on record: small-molecule microarray, higher = more signal.
For assay [8], the system named is Noggin (protein binding on small-molecule microarray). Nature of the assay: small molecules binding Noggin protein – biochemical, 635/667 nm fluorescence, primary screen (AID 1095).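 Also: score merges 667 nm feature fluorescence with signal to noise over triplicate slides.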 To be noted: 635 nm fluorescence, higher = more signal.
Assay [9] deals with Neurogenic locus notch homolog protein 3 (Homo sapiens) (UniProt Q9UM47). Description: small molecules binding NOTCH3 protein – biochemical, 635/667 nm fluorescence, primary screen (AID 1096). To be noted: small-molecule microarray, 635 nm fluorescence, higher = more signal.
The nature of assay [10]: probe aEGFR binding to arrayed compounds – biochemical, biotinylated probe, 635/667 nm fluorescence, primary screen (AID 1097).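 Also: probe is a biotinylated anti-EGFR antibody binding compounds printed on slides; score combines fluorescence near 667 nm and signal to noise of each spot.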 To be noted: small-molecule microarray, higher = more signal.

Sequence of Neurogenic locus notch homolog protein 3 (Homo sapiens) (Q9UM47 whole entry, looked up): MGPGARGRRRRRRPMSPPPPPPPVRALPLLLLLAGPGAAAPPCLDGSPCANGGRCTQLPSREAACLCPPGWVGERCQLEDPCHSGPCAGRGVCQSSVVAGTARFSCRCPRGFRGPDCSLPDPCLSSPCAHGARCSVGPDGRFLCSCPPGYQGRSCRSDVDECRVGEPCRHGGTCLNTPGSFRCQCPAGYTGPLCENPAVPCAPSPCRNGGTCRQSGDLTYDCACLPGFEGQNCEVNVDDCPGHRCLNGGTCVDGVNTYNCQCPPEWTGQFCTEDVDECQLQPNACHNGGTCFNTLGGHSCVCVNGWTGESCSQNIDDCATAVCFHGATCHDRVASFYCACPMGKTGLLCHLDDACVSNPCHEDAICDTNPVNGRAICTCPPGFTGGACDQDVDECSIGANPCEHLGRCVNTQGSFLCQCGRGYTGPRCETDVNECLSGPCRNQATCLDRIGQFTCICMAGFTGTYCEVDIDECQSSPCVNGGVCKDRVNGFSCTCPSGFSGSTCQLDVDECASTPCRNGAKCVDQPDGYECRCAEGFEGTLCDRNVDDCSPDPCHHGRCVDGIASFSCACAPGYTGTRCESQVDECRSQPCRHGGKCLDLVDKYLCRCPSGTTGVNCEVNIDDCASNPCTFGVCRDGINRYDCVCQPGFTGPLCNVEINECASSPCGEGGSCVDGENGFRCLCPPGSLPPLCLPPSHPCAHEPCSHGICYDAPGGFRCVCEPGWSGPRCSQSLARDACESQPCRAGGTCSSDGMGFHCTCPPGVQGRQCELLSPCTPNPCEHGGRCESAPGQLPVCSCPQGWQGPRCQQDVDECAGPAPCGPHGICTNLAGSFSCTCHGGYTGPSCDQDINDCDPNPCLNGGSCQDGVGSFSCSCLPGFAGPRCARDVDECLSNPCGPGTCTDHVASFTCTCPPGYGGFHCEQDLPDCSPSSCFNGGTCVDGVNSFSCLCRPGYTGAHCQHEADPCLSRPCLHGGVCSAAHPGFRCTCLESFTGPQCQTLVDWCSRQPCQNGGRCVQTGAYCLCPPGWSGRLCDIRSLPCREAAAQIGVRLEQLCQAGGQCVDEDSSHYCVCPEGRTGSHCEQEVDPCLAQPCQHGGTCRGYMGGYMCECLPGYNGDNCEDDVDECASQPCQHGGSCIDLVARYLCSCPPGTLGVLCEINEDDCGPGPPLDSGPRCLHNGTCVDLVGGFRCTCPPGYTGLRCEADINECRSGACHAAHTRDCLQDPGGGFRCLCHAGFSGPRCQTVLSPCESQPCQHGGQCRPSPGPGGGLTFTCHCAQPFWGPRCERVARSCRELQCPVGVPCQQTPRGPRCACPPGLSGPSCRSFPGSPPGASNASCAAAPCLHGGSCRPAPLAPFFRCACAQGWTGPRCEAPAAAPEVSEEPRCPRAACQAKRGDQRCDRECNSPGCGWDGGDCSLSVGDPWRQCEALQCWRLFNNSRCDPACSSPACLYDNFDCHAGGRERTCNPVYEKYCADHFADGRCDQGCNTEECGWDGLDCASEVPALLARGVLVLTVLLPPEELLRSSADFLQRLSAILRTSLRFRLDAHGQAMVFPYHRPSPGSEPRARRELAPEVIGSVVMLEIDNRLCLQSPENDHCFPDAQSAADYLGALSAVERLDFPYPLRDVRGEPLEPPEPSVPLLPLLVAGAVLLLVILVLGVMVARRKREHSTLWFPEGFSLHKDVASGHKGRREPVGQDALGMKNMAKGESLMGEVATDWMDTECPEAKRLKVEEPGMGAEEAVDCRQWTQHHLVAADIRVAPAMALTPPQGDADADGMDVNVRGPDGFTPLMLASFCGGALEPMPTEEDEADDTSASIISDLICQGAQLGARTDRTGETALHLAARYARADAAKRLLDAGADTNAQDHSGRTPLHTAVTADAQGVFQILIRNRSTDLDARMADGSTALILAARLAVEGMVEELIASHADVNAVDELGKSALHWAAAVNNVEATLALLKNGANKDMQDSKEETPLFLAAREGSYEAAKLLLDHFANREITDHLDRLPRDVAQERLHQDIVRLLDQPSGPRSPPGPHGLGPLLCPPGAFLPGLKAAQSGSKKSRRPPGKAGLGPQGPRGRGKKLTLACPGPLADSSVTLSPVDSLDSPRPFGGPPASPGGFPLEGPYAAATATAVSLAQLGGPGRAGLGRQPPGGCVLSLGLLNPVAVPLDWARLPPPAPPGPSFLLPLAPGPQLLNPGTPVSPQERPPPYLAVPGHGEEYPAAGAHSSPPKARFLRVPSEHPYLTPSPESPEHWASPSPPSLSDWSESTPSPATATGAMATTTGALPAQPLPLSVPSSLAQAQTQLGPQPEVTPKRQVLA
Sequence of Torsin-1A-interacting protein 2 (Homo sapiens) (Q8NFQ8 whole entry, looked up): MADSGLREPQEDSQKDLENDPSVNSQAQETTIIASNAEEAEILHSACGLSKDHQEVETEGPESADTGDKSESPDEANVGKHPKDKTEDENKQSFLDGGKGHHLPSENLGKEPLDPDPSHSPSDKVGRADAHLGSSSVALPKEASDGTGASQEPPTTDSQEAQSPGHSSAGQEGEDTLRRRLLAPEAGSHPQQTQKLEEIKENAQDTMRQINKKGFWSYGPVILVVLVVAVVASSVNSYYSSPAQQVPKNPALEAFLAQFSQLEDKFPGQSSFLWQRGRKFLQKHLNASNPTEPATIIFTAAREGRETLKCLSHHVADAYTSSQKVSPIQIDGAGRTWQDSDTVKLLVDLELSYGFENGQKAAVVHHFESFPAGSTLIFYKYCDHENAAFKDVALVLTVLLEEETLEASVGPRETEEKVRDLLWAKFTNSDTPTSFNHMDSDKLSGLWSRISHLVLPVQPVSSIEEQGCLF

With `O=C1C2C=CC(C(O)C(c3ccccc3)c3ccccc3)N(n3cnnc3)C2C(=O)N1Cc1ccccc1` (stereo not given), the composite z-score in assay [1] is 1.44; in assay [5], 3.25; in [7], -0.109; in assay [8], 0.531; in [9], 1.1; in [10], -0.167. In addition, the z-score was -0.743 (inactive) in [2], -0.615 (inactive) in assay [3], -0.771 (inactive) in assay [4] and -1.21 (inactive) in assay [6].
As to `COC(=O)[C@@]1(Cc2ccccc2)[C@H]2c3cc(C(=O)N4CCCC4)n(CC4CC4)c3C[C@H]2CN1C(=O)c1ccccc1`, the composite z-score in assay [1] came to 1.21; in assay [5], 3.32; in assay [7], 0.508; in assay [8], 0.294; in [9], 1.05; in assay [10] it was 0.776. For the same molecule, the z-score in assay [2] was 0.0645 (inactive); in [3] it was 0.513 (inactive); in [4] it was 0.667 (inactive); in assay [6], -0.887 (inactive).
For `CN(C)C(=O)[C@@]1(Cc2ccccc2)N=C(c2ccc(OCCCO)cc2)O[C@H]1c1ccccc1N=[N+]=[N-]`, the composite z-score was 1.53 in [1]; 3.3 in [5]; 0.306 in [7]; 0.835 in assay [8]; 1.11 in [9]; 0.0595 in assay [10]. The z-score in assay [2] was -2.59 (inactive); in [3] it was -1.89 (inactive); in assay [4], 4.73 (inactive); in assay [6], 0.875 (inactive).
In the case of `CC1CC/C=C\[C@H]2OC34C=CCN(Cn5nnc6ccccc65)C(=O)[C@H]3N(C(CO)C(C)C)C(=O)[C@@H]4C2C(=O)O1` (stereo not given in full), the composite z-score was 1.34 in assay [1]; 3.28 in assay [5]; 0.0723 in assay [7]; -0.772 in [8]; 0.113 in assay [9]; -0.0987 in assay [10]. Moreover, the z-score in assay [2] is -0.973 (inactive); in assay [3], -1.02 (inactive); in assay [4], -0.931 (inactive); in assay [6], 0.309 (inactive).
In the case of `O=C1O[C@H](c2ccccc2)[C@H](c2ccccc2)N2[C@H]1[C@@H](C(=O)Nc1nc3ccccc3s1)[C@]1(C(=O)Nc3ccc(C#CC4(O)CCCCCC4)cc31)[C@H]2c1ccc(OCCO)cc1`, the composite z-score in assay [1] amounted to 1.56; in assay [5], 2.2; in [7], 0.0317; in assay [8], 0.986; in assay [9], 1.02; in assay [10] it was 0.0589. Further, the z-score in assay [2] is 1.22 (inactive); in assay [3] it was 1.76 (inactive); in assay [4] it was 1.76 (inactive); in assay [6], 0.546 (inactive).
Turning to `COC(=O)[C@@]1(Cc2ccccc2)[C@H]2c3cc(C(=O)N4CCCC4)n(Cc4nc5ccccc5[nH]4)c3C[C@H]2CN1C(=O)c1ccccc1`, the composite z-score is 1.54 in assay [1]; 3.82 in [5]; 0.746 in assay [7]; -0.192 in assay [8]; 1.11 in [9]; 0.13 in [10]. The z-score in [2] is -0.0672 (inactive); in assay [3] it was 0.193 (inactive); in [4], 1.63 (inactive); in [6], 0.0607 (inactive).
Take `O=C1OCCC/C=C\[C@H]2OC34C=CCN(Cn5nnc6ccccc65)C(=O)[C@H]3N(CCO)C(=O)[C@@H]4C12` (stereo not given in full): the composite z-score was -0.614 in [1]; 1.41 in assay [5]; 0.478 in [7]; -0.708 in assay [8]; -0.571 in assay [9]; -0.0015 in assay [10]. In addition, the z-score in [2] was 0.744 (inactive); in assay [3], -0.0999 (inactive); in assay [4], -0.277 (inactive); in assay [6] it was 2.83 (inactive).
`COc1ccc(C(O)C2C=CC3C(=O)N(c4ccccc4)C(=O)C3N2Nc2ccc(C(C)C)cc2)cc1OCc1ccccc1` (stereo not given): the composite z-score in [1] amounted to 1.61; in assay [5] it was 2.97; in assay [7], 0.308; in assay [8], 0.112; in assay [9], 1.03; in assay [10], 0.339. For the same molecule, the z-score was 0.345 (inactive) in assay [2], 0.309 (inactive) in [3], -0.707 (inactive) in assay [4] and -3.72 (inactive) in assay [6].
`COC(=O)C(CC#Cc1ccc2c(c1)[C@]1(C(=O)N2)[C@H](c2ccc(O)cc2)N2[C@H](c3ccccc3)[C@H](c3ccccc3)OC(=O)[C@H]2[C@@H]1C(=O)Nc1nc2ccccc2s1)C(=O)OC`: the composite z-score is 1.54 in assay [1]; 3.22 in [5]; 0.0669 in assay [7]; 0.508 in assay [8]; 1.13 in assay [9]; 0.0414 in assay [10]. In addition, the z-score in assay [2] is -1.28 (inactive); in assay [3], -0.496 (inactive); in assay [4], -1.33 (inactive); in [6] it was 0.91 (inactive).
Consider `CN1C(=O)C2C=CC(C(O)c3ccccc3)N(Nc3ccccc3)C2C1=O` (stereo not given), for which the composite z-score in assay [1] is 0.47; in [5], 2.71; in [7], 0.0105; in assay [8], -1.09; in [9], -0.557; in assay [10], -0.0828. Besides, the z-score in assay [2] is -0.124 (inactive); in [3] it was 0.807 (inactive); in assay [4] it was 0.646 (inactive); in assay [6], -1.79 (inactive).
With `COCCOC(=O)N1C(=O)[C@@]2(c3cc(C#CCNC(N)=O)ccc31)[C@H](C(=O)NC[C@H](O)c1ccccc1)[C@H]1C(=O)O[C@H](c3ccccc3)[C@H](c3ccccc3)N1[C@@H]2c1ccccc1OCCO`, the composite z-score in [1] is 1.55; in [5] it was 2.6; in assay [7], -0.0644; in assay [8], 1.72; in assay [9], 0.98; in assay [10], -0.118. The z-score in [2] is 1.56 (inactive); in assay [3] it was 1.11 (inactive); in [4], 3.45 (inactive); in [6], -0.124 (inactive).
On to `C=CCNC(=O)[C@H]1[C@@H]2C(=O)O[C@@H](c3ccccc3)[C@@H](c3ccccc3)N2[C@@H](c2ccc(O)cc2)[C@]12C(=O)N(C(=O)OCCOC)c1ccc(C#CCNC(N)=O)cc12`, for which the composite z-score was 1.42 in [1]; 0.922 in assay [5]; 0.136 in assay [7]; 0.79 in assay [8]; 0.924 in [9]; 0.0821 in assay [10]. In addition, the z-score was 0.905 (inactive) in assay [2], 0.311 (inactive) in assay [3], 1.63 (inactive) in assay [4] and -0.781 (inactive) in assay [6].
On to `CCCCCN1CC=CC23O[C@@H]4/C=C\CCCOC(=O)C4[C@H]2C(=O)N(C(CO)C(C)C)[C@@H]3C1=O` (stereo not given in full), for which the composite z-score is 0.0207 in [1]; 0.868 in assay [5]; -0.124 in assay [7]; 0.0296 in assay [8]; 0.243 in [9]; -0.201 in assay [10]. Also, the z-score was -0.215 (inactive) in [2], -0.84 (inactive) in [3], -0.809 (inactive) in [4] and 1.65 (inactive) in assay [6].
Turning to `COCCOC(=O)N1C(=O)[C@@]2(c3cc(C#CC4=CCCCC4)ccc31)[C@H](C(N)=O)[C@H]1C(=O)O[C@H](c3ccccc3)[C@H](c3ccccc3)N1[C@@H]2c1ccc(OCCO)cc1`, the composite z-score in assay [1] was 1.54; in [5] it was 1.6; in assay [7], -0.399; in [8] it was 0.904; in [9], 1.01; in assay [10] it was -0.238. Further, the z-score in assay [2] is 1.44 (inactive); in assay [3], 1.28 (inactive); in assay [4] it was 3.59 (inactive); in assay [6] it was -0.385 (inactive).
